# Screening results (PubChem BioAssay)
# GLP1R ag = GLP-1 receptor (human) agonism | P43220 | HEK293 GLP-1R CRE-luciferase, luminescence, 4-6 h; cells express a hypersensitive GLP-1R form | Potency, µM (highest dose often 45.6 µM), inactives show at the highest dose activation, hits mostly activators | actives 0.007% (n = 380,000) | AID 624172; also: % of control where 0% means no effect
# Target sequence (P43220 whole entry, looked up): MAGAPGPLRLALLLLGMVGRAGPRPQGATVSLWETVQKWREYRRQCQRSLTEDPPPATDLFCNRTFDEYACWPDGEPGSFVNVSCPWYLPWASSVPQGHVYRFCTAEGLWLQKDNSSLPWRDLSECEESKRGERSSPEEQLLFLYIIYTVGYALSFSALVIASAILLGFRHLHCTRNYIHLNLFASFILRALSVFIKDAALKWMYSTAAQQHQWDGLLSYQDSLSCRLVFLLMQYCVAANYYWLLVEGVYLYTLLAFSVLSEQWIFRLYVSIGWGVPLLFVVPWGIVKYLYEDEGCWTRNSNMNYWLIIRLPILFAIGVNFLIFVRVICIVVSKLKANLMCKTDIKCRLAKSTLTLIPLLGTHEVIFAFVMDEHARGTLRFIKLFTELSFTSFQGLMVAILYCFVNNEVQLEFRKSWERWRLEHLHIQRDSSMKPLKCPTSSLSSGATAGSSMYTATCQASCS
# TGFb inhibitor = TGF-b pathway inhibition; Potency, µM (series often up to 46.1 µM), for the others: top-dose activity, negative = inhibition, most hits filed as inhibitors; HepG2 CAGA-GFP TGF-b/SMAD3 reporter, GFP fluorescence, 18 h; TGF-beta stimulated, 500 pg/mL final; actives 1.2% (n = 410,000); AID 588855; also: % is scaled to controls: 0 for no effect and ±100 for the full control effect; nearly all actives have a fitted effect of over 65% in size
#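 Cell-based qHTS in HEPG2 carrying a CAGA-GFP Smad reporter; compounds added before 500 pg/mL final TGF-beta, 18 h incubation at 37 degrees C, GFP fluorescence quantified per cell by imaging cytometry.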
# S2 tox = viability counter-screen for ATXN expression inhibitors. S2 cells (HEK-293 line with an ATXN2-luciferase reporter) viability, CellTiter-Fluor protease fluorescence, 24 h. Potency, µM (highest dose often 56.7 µM), hits mostly cytotoxic. actives 0.49% (n = 400,000); also: nearly all actives have a fitted effect of over 40% in size
# HepG2 tox = HepG2 cytotoxicity, counter-screen for TGF-b inhibitors; HepG2 CAGA-GFP viability, ATP luminescence, 18 h; Potency, µM (highest dose often 46.1 µM), for the others: top-dose activity change, negative = cytotoxicity, actives largely listed as cytotoxic; actives 0.76% (n = 410,000); AID 588856
#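 CellTiter-Glo luminescence gave cytotoxicity after 18 hours at 37 degrees C. The cells were HepG2 CAGA-GFP in 1% FBS DMEM, stimulated with 500 pg/mL TGF-beta after compound addition. %Activity was normalised to no-cell wells (complete cell-killing) and DMSO (no toxicity), and curves were fitted and classified.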
# GLP-1R inv ag = inverse agonists of human GLP-1 receptor; HEK293 GLP-1R CRE-luciferase, luminescence, 24 h; GLP-1R form is constitutively active; Potency, µM (top dose mostly 38.3 µM), for inactives: at the highest dose activity change, negative = inhibition, actives largely listed as inhibitors; actives 1.6% (n = 410,000); AID 624417; also: % is scaled to controls: 0 for no effect and ±100 for the full control effect; nearly all actives have a fitted effect of over 55% in size
#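 Cells are plated, allowed 12 hours at 37 deg C, then treated with compounds for 24 hr before luciferase detection reagent is added and luminescence is read after 12 min at room temperature. The HEK293 line carries constitutively active GLP-1R with a cAMP-responsive reporter.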
# ATXN2 expr inh = ATXN2 expression inhibition | HEK-293 ATXN2-luciferase reporter, luminescence, 24 h | Potency, µM (doses to about 57 µM), for inactives: at the highest dose activity change, negative = inhibition, hits mostly inhibitors | actives 0.72% (n = 360,000); also: % is scaled to controls: 0 for no effect and ±100 for the full control effect; nearly all actives have a fitted effect of over 55% in size
#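 qHTS (up to 57 uM final) was run with 24 h compound exposure of reporter cells at 37 °C. Each well was multiplexed: SteadyGlo luminescence measured ATXN2-luciferase expression after a fluorogenic Gly-Phe-AFC viability readout (25 uM final).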
# * hit, by the source's call; i = inactive; u = inconclusive; x = no result given. Rows were chosen to be rich in hits. Some 3.7% of all compounds tested hit in one or more screens of this group. Calls follow the shape of the dose curve; as a rule, active = well fitted curve in the direction sought with a large enough effect; inconclusive = small, poorly fitted or top-dose-only effect, or another doubt; inactive = no such curve, though single readings can be large; an effect the other way counts as inactive or inconclusive. Potency is read from the fitted curve at half-maximal effect.
SMILES,GLP1R ag,TGFb inhibitor,S2 tox,HepG2 tox,GLP-1R inv ag,ATXN2 expr inh
COc1cccc(/C=C/c2nc(C#N)c(N3CCCCC3)o2)c1,x,-4.6%,x,-27.5%,u,x
COc1ccc(N2CCN(C(=O)c3c(C)oc4ncnc(N5CCCCC5)c34)CC2)cc1,x,u,i,-12.5%,11.2µM*,-10.9%
O=C1Nc2ccccc2/C1=C/C(=O)c1cccs1,-59.4%,u,u,14.1µM*,u,u
OC(CNCc1ccco1)Cn1c2ccccc2c2ccccc21 (stereo not given),6.2%,u,i,17.8µM*,0.0%,-26.0%
CCCNc1ncnc2c1c(-c1ccccc1)cn2-c1ccccc1,x,u,x,-24.8%,10µM*,x
COC(=O)NC(NC(=S)Nc1ccc([N+](=O)[O-])cc1)C(Cl)(Cl)Cl (stereo not given),-35.8%,u,u,-27.9%,11.2µM*,u
C[C@@H]1CN(Cc2ccc3c(c2)CN(C(=O)c2ccc(Oc4ccccc4)o2)CCO3)C[C@H](C)O1,x,x,i,x,x,x
COCC(=O)Nc1cc(C(=O)N2CCCCC2c2nccn2C)cc2nc(-c3ccccc3)n(C)c12 (stereo not given),x,x,i,x,x,x
Cc1ccc(CNC(=O)[C@]2(C)CCC[C@@]3(C)C4CC[C@@]5(C)C[C@]4(CCC32)CC5=O)cc1 (stereo not given in full),7.0%,u,u,-9.9%,u,u
CCOC(=O)[C@H](CCc1ccccc1)N[C@@H](C)C(=O)N1CCCC1C(=O)O (stereo not given in full),x,x,x,x,x,-5.7%
OC[C@@H]1[C@@H](c2ccccc2)C(c2ccccc2)=NN1c1ccccc1,8.2%,u,x,-25.9%,u,-0.3%
CCCN1CCN(CCCNC(=O)c2ccc3c(Cl)c4c(nc3c2)CCCC4)CC1,11.2%,u,u,-22.1%,5.01µM*,u
CN(C)c1ccc(C(=C2c3ccccc3-c3ccccc32)c2ccc(N(C)C)cc2)cc1,x,5.5%,x,-0.2%,x,x
CN1C(=O)[C@H]2[C@@H](c3ccc(C(F)(F)F)cc3)N[C@]3(CCCN(Cc4ccc(Cl)cc4)C3=O)[C@H]2C1=O,-0.4%,-2.3%,i,-1.0%,11.2µM*,5.7%
CC(C)(C)c1ccc(OCCSc2nc(-c3cccs3)nc3cc(=O)[nH]n23)cc1,x,-6.8%,i,-4.4%,-2.0%,0.5%
Cc1ccc(C)c(N2CCN(C(=O)c3c4c(nc5ccccc35)C(=O)N(C3CCCCC3)C4)CC2)c1,x,-0.9%,x,-1.2%,-14.5%,x
CCOC(=O)c1cccc(NC(=O)CC2C(=O)N(c3ccc(Cl)cc3)C(=O)N2C2CCCC2)c1 (stereo not given),x,u,x,-36.2%,12.6µM*,x
Cc1ncc(-c2ccnc(Nc3ccc(S(C)(=O)=O)cc3)n2)n1C(C)C,x,x,x,x,x,3.43µM*
CCC(=O)OCOc1ccc(/C=C2/CCC(CN(C)C)C2=O)cc1 (stereo not given),-7.7%,6.31µM*,u,-99.5%,u,u
C=CCc1cc(Cl)ccc1OCCNCCN1CCOCC1,-1.8%,23.1%,i,5.3%,10µM*,-0.6%
CNS(=O)(=O)c1cc(N(C)S(=O)(=O)c2ccc(C)cc2)c(C)cc1C,2.7%,0.6%,u,-0.8%,-27.9%,-7.7%
CCN=c1scc(-c2cccs2)n1/N=C/c1cc(OC)ccc1O,u,12.6µM*,i,-42.7%,u,24.3%
Cc1ccc(NC(=O)Nc2ccc3nc(N4CCN(C)CC4)cc(C)c3c2)cc1C,x,24.5%,i,-19.8%,-7.1%,11.4%
Cc1ccc(O)c(NC(=O)CCS(=O)(=O)c2nc(-c3cccs3)cc(C(F)(F)F)n2)c1,x,10µM*,x,12.6µM*,u,x
COc1ccc(C)cc1NC(=O)CNC(c1ccccc1)c1ccccc1,6.0%,-15.9%,i,-28.3%,u,10.4%
SMILES,GLP1R ag,TGFb inhibitor,S2 tox,HepG2 tox,GLP-1R inv ag,ATXN2 expr inh
Cc1ccc2nc(-c3ccc(Cl)cc3)c(CC3CCCCC3)n2c1,1.2%,-29.1%,u,-42.3%,-23.4%,8.1%
Cc1ccc(C(=O)Nc2cc(C(C)C)c(O)c(C(C)C)c2)cc1,-12.3%,u,i,-3.6%,4.47µM*,0.4%
COc1cccc(/C=N/Nc2snc(SC)c2C#N)c1O,-2.3%,10µM*,i,-47.1%,u,-13.4%
O=C(Nc1ccc(-c2nc3ccccc3o2)c(O)c1)c1cc(-n2cnnc2)ccc1Cl,-1.3%,0.0%,i,17.8µM*,71.2%,-39.2%
Cc1ccc(-c2nnc(Nc3ccc(Cl)c(Cl)c3)c3ccccc23)cc1S(=O)(=O)NCCO,x,11.2µM*,u,-28.8%,u,u
Cc1ccc(C)c(Nc2cc(C(=O)NCCCN(C)C3CCCCC3)c3ccccc3n2)c1,x,-5.1%,u,-54.1%,u,-15.1%
O=C(OCc1cn([C@@H]2CN(CC3CCCCC3)[C@@H](c3ccccc3)C[C@H]2O)nn1)c1ccccc1,-8.5%,3.0%,25.1µM*,-6.2%,1.4%,u
Cc1ccc(NC(=O)Cn2c(=O)ccc3cc(S(=O)(=O)N4CCCC4)ccc32)cc1N(C)C,x,-9.2%,i,-5.0%,-19.6%,-1.3%
CCC(C)(C)NC(=O)c1ccccc1Oc1ccccc1,12.9%,-2.8%,i,-8.6%,14.1µM*,0.6%
CC1(C)OC(=O)C2(Cc3c(F)cccc3N3CCCC32)C(=O)O1 (stereo not given),x,-2.8%,x,-0.6%,x,x
CCc1ccc(S(=O)(=O)c2nnn(-c3ccc(F)cc3)c2N)cc1,x,u,x,-11.5%,-15.4%,x
CCn1nc(C)c(CN2CCC3(CCC(CNC(=O)c4ccccc4)O3)CC2)c1C (stereo not given),x,x,i,x,x,x
CCOc1ccc(C(c2c(O)cc(C)n(Cc3ccco3)c2=O)N2CCN(C)CC2)cc1 (stereo not given),x,-22.3%,x,0.6%,-2.7%,x
COc1c(Cl)cc(Cl)cc1/C=C/C(=O)c1ccc(NC(=O)c2cccs2)cc1,13.7%,u,15.8µM*,-98.5%,0.0%,12.6µM*
